Results as given in the supplement of paper PMC10646978.
± gives the standard deviation.

Columns and labels:
Details in all cases: modulator concentration 10 µM
[1] = tested on: RAW-Dual (murine macrophage reporter line); test: NF-kB reporter (SEAP) activity fold change vs agonist alone; higher = enhanced NF-kB activity
Procedure, shortened: (§1)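 Compound reached 10 μM final in each well by pin transfer, onto RAW-Dual murine macrophage reporter cells seeded at 50 000 per well in 384-well plates. After 1 hour at 37 °C, the cells were stimulated overnight with a PRR agonist. SEAP in the supernatant was read with QUANTI-Blue at 620 nm absorbance for NF-κB, and Lucia luciferase was read with QUANTI-Luc luminescence for IRF. Each signal was turned into fold change against the mean agonist-only control on the same plate, and two replicate plates were averaged with propagated errors.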

[2] = tested on: RAW-Dual (murine macrophage reporter line); test: IRF reporter (Lucia luciferase) activity fold change vs agonist alone; higher = enhanced IRF activity
Procedure, shortened: as §1

[3] = tested on: RAW-Dual (murine macrophage reporter line); test: viability score (confluency relative to resting cells, overnight) (fraction); higher = more viable, active = viable (0.7 or more)
Procedure, shortened: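 Compound was added at a final 10 μM to RAW-Dual macrophages in 384-well plates and left overnight. Confluency was imaged with IncuCyte, and two masks were generated in IncuCyte software over all imaged wells. Each viability score is confluency relative to resting cells, and a compound met the cutoff only when both masks were above 70% of resting cells.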

[4] = agonist: CpG ODN 1826 0.5 ug/mL

| SMILES | NF-kB reporter [1, 4] | NF-kB reporter ([1]; agonist: LPS 0.1 ug/mL) | NF-kB reporter ([1]; agonist: MPLA […]) | IRF reporter ([2]; agonist: 3'3'-cGAMP 10 ug/mL) | IRF reporter ([2]; agonist: LPS 0.1 ug/mL) | IRF reporter ([2]; agonist: MPLA […]) | viability score [3] |
| --- | --- | --- | --- | --- | --- | --- | --- |
| COc1cc(C=NN2C(=O)c3cccc4cccc(c34)C2=O)cc(Br)c1OC | 1.02 ± 0.08 | 1.12 ± 0.062 | 0.967 ± 0.062 | 1.01 ± 0.032 | 1.51 ± 0.29 | 1.13 ± 0.17 | 1.01 (active) |
| CCc1ccccc1Nc1nc(-c2sc(NC(C)=O)nc2C)cs1 | 0.65 ± 0.1 | 0.555 ± 0.052 | 0.582 ± 0.048 | 0.778 ± 0.028 | 1.3 ± 0.3 | 1.42 ± 0.26 | 0.536 (inactive) |
| COc1ccc(Nc2nc(N3CCCCC3)c3cnn(C)c3n2)cc1 | 0.753 ± 0.043 | 1.23 ± 0.096 | 1.08 ± 0.048 | 0.388 ± 0.02 | 0.967 ± 0.097 | 1.23 ± 0.12 | 0.969 (active) |
| COc1ccc(C=Nn2cnnc2)cc1COc1cc(C)c(Cl)cc1C(C)C | 0.854 ± 0.088 | 0.761 ± 0.04 | 0.984 ± 0.095 | 1.21 ± 0.11 | 1.03 ± 0.06 | 1.3 ± 0.11 | 0.995 (active) |
| O=C(NCCc1nc(C2CC2)cc(C(F)(F)F)n1)c1c(F)cccc1Cl | 1.01 ± 0.079 | 1.11 ± 0.087 | 0.943 ± 0.11 | 1.01 ± 0.053 | 1.13 ± 0.086 | 1.07 ± 0.12 | 1 (active) |
| O=C(Nc1ccon1)C1CN(C(=O)COc2ccccc2F)C1 | 1.08 ± 0.18 | 1.07 ± 0.14 | 1.04 ± 0.1 | 1.06 ± 0.042 | 1.25 ± 0.24 | 1.33 ± 0.2 | 0.992 (active) |
| CCc1c(C)[nH]c2c1C(=O)C(CN1CCOCC1)CC2.Cl (stereo not given) | 0.108 ± 0.0046 | 0.221 ± 0.024 | 0.714 ± 0.042 | 0.752 ± 0.039 | 1.5 ± 0.24 | 1.4 ± 0.43 | 0.855 (active) |
| N#Cc1cc(OC2CCSC2)nc2ccccc12 (stereo not given) | 1.04 ± 0.067 | 1.05 ± 0.095 | 1.18 ± 0.065 | 0.935 ± 0.071 | 0.959 ± 0.045 | 1.15 ± 0.16 | 1 (active) |
| COc1ccc(CC(=O)N2CCCc3ccccc32)cc1OC | 0.909 ± 0.078 | 0.778 ± 0.054 | 1.01 ± 0.09 | 0.973 ± 0.046 | 1.41 ± 0.1 | 1.6 ± 0.17 | 1.02 (active) |
| Cc1cccc(C(=O)N2N=C(C3CCCCC3)CC2(O)C(F)(F)F)c1O (stereo not given) | 0.735 ± 0.057 | 0.839 ± 0.064 | 0.955 ± 0.089 | 0.939 ± 0.046 | 1.4 ± 0.093 | 1.52 ± 0.14 | 1.01 (active) |
| CCOC(=O)CN1CCOCCOCCN(CC(=O)OCC)CCOCCOCC1 | 0.937 ± 0.078 | 0.971 ± 0.061 | 0.957 ± 0.067 | 0.974 ± 0.052 | 1.23 ± 0.088 | 1.02 ± 0.1 | 1.01 (active) |
| CN1CCN(C2=C(Cl)C(=O)N(c3cccc(Cl)c3)C2=O)CC1 | 1.09 ± 0.079 | 0.914 ± 0.099 | 1.01 ± 0.03 | 0.465 ± 0.022 | 0.972 ± 0.053 | 0.974 ± 0.096 | 0.993 (active) |
| O=C(Cc1ccc([N+](=O)[O-])cc1)NN=Cc1ccncc1 | 0.864 ± 0.26 | 1.08 ± 0.098 | 1.03 ± 0.16 | 0.964 ± 0.038 | 1.15 ± 0.18 | 1.44 ± 0.42 | 1 (active) |
| CSc1nc2cccc(F)c2c(=O)n1C1CC1 | 1.06 ± 0.078 | 1.02 ± 0.093 | 1.18 ± 0.076 | 1.09 ± 0.051 | 1.31 ± 0.25 | 1.52 ± 0.38 | 0.67 (inactive) |
| CCCC1CC(C(=O)NC(C(C)O)C2OC(SC)C(O)C(O)C2O)N(C)C1.Cl (stereo not given) | 0.947 ± 0.073 | 0.93 ± 0.072 | 0.924 ± 0.099 | 0.956 ± 0.031 | 1.24 ± 0.11 | 1.32 ± 0.17 | 1.04 (active) |
| c1ccc(OCCOc2ccc(Nc3ccnc4cc5ccccc5cc34)cc2)cc1 | 0.294 ± 0.05 | 1.04 ± 0.067 | 1.8 ± 0.17 | 0.896 ± 0.035 | 1.48 ± 0.13 | 1.78 ± 0.17 | 0.23 (inactive) |
| CCOc1ccc(C=Nc2cccc3ncccc23)cc1 | 0.971 ± 0.084 | 1.02 ± 0.067 | 0.958 ± 0.077 | 0.424 ± 0.019 | 1.15 ± 0.11 | 0.979 ± 0.095 | 1 (active) |
| Cc1cc(Cl)ccc1OCCCC(=O)NO | 0.745 ± 0.091 | 0.794 ± 0.039 | 1.19 ± 0.028 | 0.234 ± 0.014 | 0.449 ± 0.084 | 0.553 ± 0.12 | 0.986 (active) |
| CCC(=O)N1c2ccccc2NC2=C(C(=O)CC(c3ccccc3F)C2)C1c1ccc(C)cc1 (stereo not given) | 1.02 ± 0.12 | 1.07 ± 0.079 | 1 ± 0.064 | 0.985 ± 0.043 | 1.35 ± 0.3 | 1.07 ± 0.072 | 1.01 (active) |
| O=C(NCCN1CCOCC1)c1ccc(F)cc1 | 1.11 ± 0.1 | 0.995 ± 0.094 | 1.01 ± 0.039 | 1.05 ± 0.17 | 1.03 ± 0.053 | 1 ± 0.12 | 0.986 (active) |
| O=C1CN(C(=O)c2cc3ccccc3o2)c2ccccc2N1 | 1.1 ± 0.35 | 1.01 ± 0.052 | 1.21 ± 0.1 | 0.992 ± 0.035 | 1.03 ± 0.14 | 1.1 ± 0.14 | 0.998 (active) |
| CCC(=O)N1c2ccccc2NC2=C(C(=O)CC(c3ccccc3Cl)C2)C1c1ccc(C)cc1 (stereo not given) | 1.02 ± 0.17 | 0.983 ± 0.079 | 0.961 ± 0.15 | 0.837 ± 0.022 | 1.2 ± 0.17 | 1.23 ± 0.36 | 1.01 (active) |
| O=C(CC1CCCCN1S(=O)(=O)c1ccccc1)NCCC1=CCCCC1 (stereo not given) | 0.994 ± 0.13 | 1.21 ± 0.095 | 0.903 ± 0.13 | 1.03 ± 0.054 | 1.23 ± 0.08 | 1.38 ± 0.11 | 1.01 (active) |
| COc1cc2c(Oc3ccc4[nH]c(C)cc4c3F)ncnc2cc1OCCCN1CCCC1 | 0.607 ± 0.097 | 1.03 ± 0.052 | 1.09 ± 0.11 | 0.927 ± 0.043 | 1.22 ± 0.082 | 1.35 ± 0.12 | 1 (active) |
| O=C(NC1CCOCC1)N1CCOC(c2cc(Cl)cc(Cl)c2)C1 (stereo not given) | 0.83 ± 0.036 | 1.05 ± 0.083 | 1.09 ± 0.06 | 0.971 ± 0.045 | 1.35 ± 0.27 | 1.54 ± 0.52 | 0.968 (active) |
